# The list is not random: actives were taken first. Their share in the collection is about 2%.
# STK33 kin inh: blocks human STK33 kinase activity | 27,000 tested, 0.44% active | Q9BYT3 | inhibition, % at 12.5 µM | ADP-Glo luminescence, MBP substrate; in the data active = inhibition above about 20%; inconclusive = no clear call, values can overlap the other calls
# ID4 SMM: ID4 (human) binding | calls only | small molecule microarray, Flag-ID4 binding, fluorescence F/B | 31,000 tested, 1.2% active; call rule not given here;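 also: a binder raises fluorescence above local background on the spot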
# Target sequence (P47928 whole entry, looked up): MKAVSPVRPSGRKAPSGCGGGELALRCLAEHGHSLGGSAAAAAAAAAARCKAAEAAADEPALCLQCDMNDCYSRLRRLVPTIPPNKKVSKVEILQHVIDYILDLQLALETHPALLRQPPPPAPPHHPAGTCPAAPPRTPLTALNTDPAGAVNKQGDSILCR
# mut p53 react: mutant p53 pathway reactivation | 28,000 tested, 1.5% active | activation, % at 9.98 µM | SW480 PUMA-promoter luciferase; in the data active = activation above about 52%; inconclusive = no clear call, values can overlap the other calls
# Numbers stand for hits; 0 = inactive; ? = inconclusive; - = no result shown; + = active, no number.
SMILES,STK33 kin inh,ID4 SMM,mut p53 react
O=C1O[C@@H](c2ccccc2)[C@@H](c2ccccc2)N2[C@@H](c3ccccc3OCCO)[C@]3(C(=O)Nc4ccc(C#CC5(O)CCCCCC5)cc43)[C@@H](C(=O)Nc3nc4ccccc4s3)[C@H]12,0,-,-
CNC[C@@H]1Oc2ncc(C3=CCCCC3)cc2C(=O)N([C@H](C)CO)C[C@@H]1C,-,0,0
COc1cc(NC(=O)COc2ccccc2[N+](=O)[O-])ccc1NC(=O)c1cccs1,0,0,0
COC(=O)c1ccc(NC(=O)CSC(=S)N2CCOCC2)cc1,0,-,-
COc1ccccc1NC(=O)N(C)C[C@@H]1OCc2cnnn2CCCC(=O)N([C@@H](C)CO)C[C@H]1C,0,+,0
O=C(NCc1ccc(F)cc1)[C@H]1C[C@H]2C(=O)N[C@@H](Cc3ccccc3)C(=O)N2[C@H]1c1ccc(O)cc1,0,-,-
CSc1ccccc1NC(=O)CN(c1cc(Cl)ccc1C)S(C)(=O)=O,0,0,0
COc1ccc(-c2nc3ccccc3s2)cc1NC(=O)COc1ccc(C(C)C)cc1,0,0,0
Cc1c(Cl)cccc1NC(=O)CN(C)S(=O)(=O)c1ccc2ccccc2c1,0,0,0
CO[C@H]1O[C@H](CO)[C@@H](OC(=O)CCc2ccccc2)[C@H](OC(=O)c2cc3ccccc3[nH]2)[C@H]1OC(=O)c1cc2ccccc2[nH]1,0,-,-
O=C(CSc1nnnn1-c1ccccc1)Nc1cccc(C(=O)O)c1,0,0,0
CCN1CCOC(CC(=O)Nc2cc(OC)cc(OC)c2)C1=O (configuration not stated),0,0,0
COc1ccc(C#Cc2ccc3c(c2)[C@]2(C(=O)N3)[C@H](C(=O)N3CCCCCCC3)[C@H]3C(=O)O[C@H](c4ccccc4)[C@H](c4ccccc4)N3[C@@H]2c2ccccc2OCCO)cc1,29.8,-,-
COc1ccc(C)cc1S(=O)(=O)N(CC(=O)O)c1cc(C)cc(C)c1,0,0,0
CCn1c(NCc2ccccc2O)nc2ccccc21,0,0,62
CC(NS(=O)(=O)c1ccc(Cl)cc1)C(=O)Nc1c(F)cccc1F (configuration not stated),0,0,0
CCOC(=O)c1c(NC(=O)COc2ccc(C)cc2Br)sc(C)c1C,0,0,0
CC(C)(C)NC(=O)N1CCN(c2ccc(C#N)cn2)CC1,0,-,-
C=C(C)[C@@H]1Cc2c(ccc3c2O[C@H]2COc4cc(OC)c(OC)cc4[C@@]2(O)C3=O)O1,0,-,-
CC(C)=CCC1C(=O)C(=O)c2ccccc2C1=O (configuration not stated),0,-,-
O=C(O)CSc1nc2cc(N3CCOCC3)c(F)cc2[nH]1,0,0,0
COc1ccccc1CC(=O)Nc1ccc(-c2noc(-c3ccc(Cl)cc3)n2)cc1,0,0,0
CSc1nncc(-c2ccc(Cl)cc2)n1,-,0,63.2
CC(C)(Oc1ccc(Cl)cc1)C(=O)NCc1ccco1,0,0,0
O=C(COc1ccc([N+](=O)[O-])cc1)Nc1cccc(-c2nc3cc(Cl)ccc3o2)c1,0,0,60
SMILES,STK33 kin inh,ID4 SMM,mut p53 react
COc1cccc(/C=N/n2cnnc2)c1,0,-,-
Cc1c(C(=O)C2C(=O)C(=O)N(Cc3cccnc3)C2c2ccc(F)cc2)cnn1-c1ccccc1 (configuration not stated),0,0,0
[N-]=C=N[n+]1ccc2ccccc2c1C(=O)c1ccc(Cl)cc1,0,-,-
O[C@H]1C=C2CCN3Cc4cc5c(cc4C(C23)[C@@H]1O)OCO5 (some centres not stated),0,-,-
CNC[C@@H]1Oc2ncc(C#Cc3ccc(OC)c(OC)c3)cc2C(=O)N([C@H](C)CO)C[C@@H]1C,0,+,0
CN1CCN(S(=O)(=O)c2ccc(Sc3nc4ccccc4[nH]3)c3nsnc23)CC1,0,+,0
COC(=O)c1ccccc1NC(=O)COc1ccc(C)cc1C,0,0,0
Cc1[nH]c(=O)[nH]c(=O)c1NS(=O)(=O)c1ccc2c(c1)CCCC2,0,0,0
O=C(CSc1nc2ccc(NC(=O)c3ccccc3F)cc2s1)c1cccc([N+](=O)[O-])c1,0,0,76
Cc1ccc(O)c(N=Nc2ccccc2)n1,-,0,103.0
CC(Oc1ccccc1-c1ccccc1)c1n[nH]c(=S)n1-c1ccccc1 (configuration not stated),0,-,-
O=C(COc1ccc(Cl)cc1)Nc1ncccn1,0,0,74
CCOc1ccccc1NC(=O)C(C)Oc1ccc(OC)cc1 (configuration not stated),0,0,0
C[C@H](CO)N1C[C@H](C)[C@@H](CN(C)C(=O)Nc2ccccc2)Oc2ccc(NC(=O)Cc3ccccc3)cc2CC1=O,-,0,0
O=C(CS)NCCCCCCNC(=O)[C@H]1C[C@H]2C(=O)NCC(=O)N2[C@H]1c1cccc(OCCO)c1,0,-,-
COc1cccc2cc(C(=O)C3C(=O)C(=O)N(CCN4CCOCC4)C3c3cccc(Br)c3)oc12 (configuration not stated),0,0,0
Cn1c(NCc2cc(Br)ccc2O)nc2ccccc21,0,0,?
Cc1ccc(NC(=O)COc2ccccc2Cl)c([N+](=O)[O-])c1,0,0,60
C/C=C(\C)C(=O)OC1C(OC(=O)/C=C(/C)CC(=O)O)C2(CO)C(O)CC3(C)C(=CCC4C5(C)CCC(OC6OC(C(=O)O)C(O)C(OC7OC(C)C(O)C(OC8OC(CO)C(O)C(O)C8O)C7O)C6O)C(C)(C)C5CCC43C)C2CC1(C)C (configuration not stated),0,-,-
COc1cc(/C=C2/SC(=Nc3cc(C)cc(C)c3)NC2=O)cc(Br)c1OC,0,-,-
CCOc1cccc2cc(C(=O)NCc3cccnc3)c(=O)oc12,0,0,0
O=C1N[C@@H](Cc2ccccc2)C(=O)N2[C@@H]1C[C@@H](C(=O)NCc1ccc(F)cc1)[C@H]2c1ccc(O)cc1,0,+,-
COc1ccc(C(=O)CSc2n[nH]c(-c3ccc(C)cc3)n2)cc1,0,+,0
C/C=C(/C)C(=O)O[C@@H](C)[C@@](C)(O)C(=O)O[C@H](C)[C@@H](OC(=O)/C(C)=C\C)c1cc(OC)c2c(c1)OCO2,0,-,-
COc1ccccc1N(CC(=O)Nc1ccc(I)cc1C)S(C)(=O)=O,0,0,0
SMILES,STK33 kin inh,ID4 SMM,mut p53 react
Cc1ccc(C(C)C)cc1OCC(O)Cn1c(C)nc2ccccc21 (configuration not stated),0,0,0
Cc1ccc(NC(=O)COc2ccc(Cl)cc2Cl)c([N+](=O)[O-])c1,0,0,0
C[C@@H]1CN([C@@H](C)CO)C(=O)Cc2cc(NC(=O)CCCN(C)C)ccc2O[C@H]1CN(C)C(=O)Nc1ccc(F)cc1,-,+,0
O=C(NCc1nc2ccccc2[nH]1)c1ccccc1,0,0,94
Cc1ccc(N(CC(N)=O)S(=O)(=O)c2ccccc2)cc1,0,0,0
O=C(NC1CCCC1)c1c(NC(=O)c2cc(-c3ccccn3)nc3ccccc23)sc2c1CCC2,0,0,0
O=C1O[C@H](c2ccccc2)[C@H](c2ccccc2)N2[C@H]1[C@@H](C(=O)N1CCCCCCC1)[C@]1(C(=O)Nc3ccc(C#CCCO)cc31)[C@H]2c1ccccc1OCCO,22.0,0,-
Cc1ccc(-c2nc(SCC(=O)c3ccccc3)n[nH]2)cc1,0,0,0
COc1cc(CNC23CC4CC(CC(C4)C2)C3)ccc1OCC(N)=O,0,+,0
C=CCNC(=O)[C@@H]1[C@H]2C(=O)O[C@H](c3ccccc3)[C@H](c3ccccc3)N2[C@H](c2ccc(OCCO)cc2)[C@@]12C(=O)Nc1ccc(C#CCNC(N)=O)cc12,20.3,0,-
O=C(CSc1nc(-c2ccccc2)cc(C(F)(F)F)n1)N1CCCc2ccccc21,0,0,0
COc1cc([N+](=O)[O-])ccc1NC(=O)CSc1nc(C)cc(C(F)(F)F)n1,0,0,0
CC(C)NC(=O)N(C)C[C@H]1OCCCC[C@@H](C)Oc2ccc(NC(=O)Nc3ccc(C(F)(F)F)cc3)cc2C(=O)N([C@@H](C)CO)C[C@H]1C,-,0,0
C[C@@H]1CN([C@@H](C)CO)C(=O)CCCn2nncc2CO[C@H]1CN(C)S(C)(=O)=O,0,-,-
Cc1ccc(-c2cc(-c3c(C)nn(C)c(=O)c3N)[nH]n2)cc1,-,0,86
O=C(CCC1COc2ccccc2O1)Nc1ccc(NC(=O)c2ccccc2F)cc1 (configuration not stated),0,0,0
C[C@@H]1CN([C@H](C)CO)C(=O)c2cc(NC(=O)c3ccncc3)ccc2O[C@@H](C)CCCCO[C@@H]1CN(C)C(=O)Nc1cccc2ccccc12,-,+,0
